# Bioassay records: PubChem, National Center for Advancing Translational Sciences (NCATS)
# Six1-Eya2 inh = qHTS Assay for Inhibitors of the Six1/Eya2 Interaction; Homeobox protein SIX1 (Homo sapiens) + Protein phosphatase EYA2 (Homo sapiens), …; activity change, % (no concentration beside the values); AlphaScreen GST-Six1/His-Eya2 binding, biochemical; hits give low values; 360,000 compounds, 0.56% hits; in the data active = activity change below about -65%; inconclusive = mostly about -30% to -63%; note: % is set by controls: 0 for no effect and ±100 for the full control effect
#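 Homogeneous AlphaScreen proximity assay pairing GST-Six1 with His-tagged Eya2 (added as 5X mix: 250 nM and 500 nM) in 50 mM Tris pH 8.0, 300 mM NaCl, 1 mM TCEP. Glutathione donor and nickel acceptor beads; 1 h, 37 °C, dark.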
# RORg inh = qHTS for inhibitors of ROR gamma transcriptional activity; Nuclear receptor ROR-gamma (Mus musculus), P51450; Drosophila S2 Gal4-RORgamma UAS-luciferase reporter, 20 h; Potency, µM (top dose mostly 53.6 µM), without a hit: at the top dose activity change, negative = inhibition, most hits filed as inhibitors; 310,000 compounds, 5.4% hits; AID 2551, 2010; note: potency is the fitted concentration of half-maximal effect; % is set by controls: 0 for no effect and ±100 for the full control effect; nearly all actives have a fitted effect of over 60% in size
# Target sequence (P51450 whole entry, looked up, the tested form may be a part): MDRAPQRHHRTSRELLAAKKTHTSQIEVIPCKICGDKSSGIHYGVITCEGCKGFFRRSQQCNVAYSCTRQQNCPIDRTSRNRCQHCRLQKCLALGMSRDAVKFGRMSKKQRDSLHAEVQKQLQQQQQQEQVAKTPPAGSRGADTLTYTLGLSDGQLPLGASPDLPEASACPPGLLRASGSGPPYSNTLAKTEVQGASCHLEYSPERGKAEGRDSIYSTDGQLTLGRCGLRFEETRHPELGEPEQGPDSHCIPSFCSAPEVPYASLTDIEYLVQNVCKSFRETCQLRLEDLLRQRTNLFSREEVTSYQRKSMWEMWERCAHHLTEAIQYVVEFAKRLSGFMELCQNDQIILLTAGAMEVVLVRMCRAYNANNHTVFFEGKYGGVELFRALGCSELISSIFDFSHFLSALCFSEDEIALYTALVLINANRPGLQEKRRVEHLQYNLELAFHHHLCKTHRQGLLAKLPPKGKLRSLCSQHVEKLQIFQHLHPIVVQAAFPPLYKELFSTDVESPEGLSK
#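 Drosophila S2 cells stably expressing Gal4-DBD/mouse RORγ fusion under metallothionein promoter plus UAS-luciferase; compound 1 h, then 700 uM CuSO4 induction for 20 h at ambient temperature; inhibition read as reduced luminescence.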
# MBNL1 CUG block = qHTS Assay for Inhibitors of MBNL1-poly(CUG) RNA binding; Muscleblind-like protein 1 (Homo sapiens), Q9NR56; TR-FRET MBNL1-His/biotin-(CUG)12 binding, 665/545 ratio; Potency, µM (highest dose often 57.5 µM), for the others: at the top dose activity change, negative = inhibition, hits mostly inhibitors; 280,000 compounds, 0.036% hits; active = well fitted inhibition curve with a large enough effect in the signal ratio, with a control signal flat, not every such curve was filed as active; inconclusive = small, poorly fitted or top-dose-only effect, or effect the other way, or a change in a side signal; inactive = no such curve, though single readings can be large or run the other way; the % refers to the signal ratio; note: potency is the fitted concentration of half-maximal effect; % is set by controls: 0 for no effect and ±100 for the full control effect
#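 Compound titration spanned 92 nM–58 uM against the MBNL1-His/biotin-(CUG)12 complex. After 60 min at room temperature with 5 nM streptavidin-XL665 and 0.055 ng/ul terbium anti-His, ratiometric 665/545 nm emission (Ex 340 nm) normalized to controls.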
# VP16 counter = VP16 counterscreen qHTS for inhibitors of ROR gamma transcriptional activity; 310,000 compounds, 3.5% hits; Potency, µM (highest dose often 53.6 µM), without a hit: at the highest dose activity, negative = inhibition, actives largely listed as inhibitors; Drosophila S2 Gal4-VP16 UAS-luciferase, luminescence, 20 h; AID 2546, 2010;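 note: Gal4-VP16 expression switched on by copper sulfate through the metallothionein promoter; potency is the fitted concentration of half-maximal effect; % is set by controls: 0 for no effect and ±100 for the full control effect; nearly all actives have a fitted effect of over 50% in size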
# CtBP-E1A inh = qHTS Assay for Inhibitors of the CtBP/E1A Interaction. activity change, % (concentration not given with the values). AlphaScreen GST-E1A/His-CtBP binding, 1536-well; hits give low values. 340,000 compounds, 0.49% hits; in the data active = activity change below about -65%; inconclusive = mostly about -30% to -63%; note: % is set by controls: 0 for no effect and ±100 for the full control effect
#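 Homogeneous bead-based format: GST-tagged E1A captured on glutathione donor beads, His-tagged CtBP on nickel acceptor beads; compounds precede bead addition by 2 h at 37 °C.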
# CBFb-RUNX1 inh = qHTS Assay for Compounds Blocking the Interaction Between CBF-beta and RUNX1 for the Treatment of Acute Myeloid Leukemia | Runt-related transcription factor 1 (Homo sapiens) + Core-binding factor subunit beta … | AlphaScreen CBFb-His/RUNX1-biotin binding, biochemical | Potency, µM (titrated, usually from 59.8 µM), for inactives: at the top dose activity, negative = inhibition, hits mostly inhibitors | 230,000 tested, under 10 active | AID 1477, 2009; note: % of control where 0% means no effect
#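 Proteins preincubated together for 20 min at RT before compound addition; 15 min later, nickel and streptavidin beads were added and left 90 min prior to AlphaScreen measurement.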
# * = called active by the depositor; ? = inconclusive; / = not tested or not shown. This is a sample that favours compounds with a hit; in the whole collection about 5.5% have one here. Unless noted, calls come from the whole dose curve; as a rule, active = well fitted curve in the direction sought with a large enough effect; inconclusive = small, poorly fitted or top-dose-only effect, or another doubt; inactive = no such curve, though single readings can be large; an effect the other way counts as inactive or inconclusive.
SMILES,Six1-Eya2 inh,RORg inh,MBNL1 CUG block,VP16 counter,CtBP-E1A inh,CBFb-RUNX1 inh
C=NC(C(=O)NC1C(=O)N2C1SC(C)(C)C2C(=O)O)c1ccccc1 (configuration not stated),/,2.5%,/,-3.1%,/,0.0%
O=C(COC(=O)c1ccc(O)cc1O)Nc1ccc2c(c1)OCCO2,-1.9,/,/,/,/,/
CCOc1ccc(/C=C2\NC(=S)NC2=O)cc1,6.5,?,?,?,-9.5,2.1%
CN(C)c1ccc(N=Nc2nc3ccccc3n2C)cc1,?,0.398µM*,?,1.26µM*,?,-16.1%
COc1ccccc1NC(=S)NNC(=O)c1c(Cl)c(C)nn1C,-2.8,1.58µM*,10.3%,?,-0.2,-5.5%
O=C(c1ccccc1)N(Cc1ccc(F)cc1)Cc1nc2ccccc2c(=O)[nH]1,-2.6,3.55µM*,2.9%,?,-1.8,-0.9%
Cc1ccc(CS(=O)(=O)c2ncc(Cl)c(C(=O)Nc3nnc(C(C)C)s3)n2)cc1,-28.6,?,2.5%,7.08µM*,-0.9,/
Cc1cccc(CSc2nc3c(cc2C#N)CCC3)c1,6.3,?,2.8%,3.1%,8.0,3.5%
COC(=O)c1cc(C(=O)OCC(=O)NCc2cccs2)cc([N+](=O)[O-])c1,-0.4,/,/,/,3.0,/
CN(C)C(=O)C[C@@H]1C=C[C@@H](NC(=O)C2CCC2)[C@@H](CO)O1,2.8,/,/,/,-0.3,/
COc1ccc(/C=C2/SC(=O)N(CCC(=O)Nc3ccccc3C(=O)O)C2=S)cc1,-4.5,-10.5%,4.0%,4.2%,12.4,/
C[C@@H]1CN([C@H](C)CO)S(=O)(=O)c2ccc(-c3ccc(C(=O)N(C)C)cc3)cc2O[C@H]1CN(C)C(=O)Cc1ccccn1,3.4,/,/,/,3.5,/
O=C(CCNC(=O)C1CCN(S(=O)(=O)c2ccccc2)CC1)NCc1ccc(Cl)cc1Cl,0.0,41.1%,-1.2%,-6.5%,/,/
CCN(CC)C(=O)c1ccc2c(=O)n(CCOC)c(=S)[nH]c2c1,0.1,-11.2%,0.3%,-10.2%,6.5,6.5%
CN(C)S(=O)(=O)c1cccc(N=C2NN=C(c3ccccc3)CS2)c1,?,?,-4.0%,15.8µM*,1.4,?
O=C(N/N=C\c1ccccn1)C1COc2cc3ccccc3cc2O1 (configuration not stated),-14.3,4.47µM*,?,?,-15.8,?
Cc1ccc(C)c(/C=N/NC(=S)NCCc2ccccc2)c1,-5.3,7.08µM*,-11.6%,7.94µM*,0.2,2.0%
CCN(CC)CCCn1c(=S)[nH]c2cc(Cl)ccc2c1=O,-0.5,10µM*,-7.9%,-21.6%,8.6,3.2%
FC(F)(F)c1cc(CO[C@H]2CCCN[C@H]2c2ccccc2)cc(C(F)(F)F)c1,/,25.1µM*,/,-28.0%,/,13.5%
CC(=O)OC1CC2C(C)(C)CCC(=O)[C@@]2(C)C2CC[C@@]3(C)C(c4ccoc4)OC(=O)C4OC43[C@]12C (some centres not stated),/,7.4%,/,-1.3%,/,8.7%
COc1ccc(/C=C/C(=O)c2cc3c(cc2N)OCO3)cc1,-1.5,-1.5%,?,4.0%,5.8,?
COc1cccc(/C=C/C2=CC(C)(C)NC(=S)N2)c1,5.2,1.26µM*,-7.7%,5.01µM*,7.9,-5.1%
O=[N+]([O-])c1ccc(CSc2ccccn2)cc1,1.2,29.7%,?,2.8%,6.8,/
COc1ccc(C(=O)N(C)Cc2ccccc2)cc1Br,/,?,-12.2%,-19.0%,/,-2.9%
